Assay outcomes from PubChem.
HT1080 IDH1KD tx: kills HT-1080 cells with IDH1 knockdown. Potency, µM (doses to about 46.1 µM), usual class: cytotoxic. hit rate 2% among 360,000. HT-1080 IDH1 knockdown viability, ATP luminescence, 48 h
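IDH1KD HT-1080 cells, 750/well, RPMI + 5% FBS; compound pinned after 2 h settling; 48 h, 37 °C; CellTiter-Glo luminescence; % activity normalised to DMSO and no-cell wells; curves fitted, classed by r2 and efficacy.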
TDP1 cell CPT: growth inhibition of DT40 Tdp1-/-;hTDP1 cells with camptothecin (screen for TDP1 inhibitors) | chicken DT40 Tdp1-/-;hTDP1 cells + 20 nM CPT, ATP luminescence, 48 h | Potency, µM (doses to about 46.2 µM), hits mostly inhibitors | hit rate 12% among 420,000; further: nearly all actives have a fitted effect of over 55% in size
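Cell growth measured by CellTiter-Glo luminescence after a minimum 48 h, 37 C compound exposure with 20 nM CPT in Tdp1-knockout DT40 cells stably expressing hTDP1, seeded 400/well; qHTS titration format.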
IL-1B inflam inh: blocks inflammasome-driven IL-1 beta release; THP-1 LPS/ATP IL-1B secretion, AlphaLISA, 16 h; hits give low values; activity change, % at 57.5 µM; hit rate 4.7% among 360,000; in the data active means activity change below about -50%; inconclusive means mostly about -30% to -49%
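Secreted IL-1B measured by AlphaLISA bead assay after 16 h compound exposure of THP-1 cells; compounds (final up to 57.5 uM) added 1 h before LPS (250 ng/mL) and ATP (1.25 mM) stimulation; lower signal means less secretion.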
HT1080-NT tox: kills 2HG-producing HT-1080-NT fibrosarcoma cells | Potency, µM (doses to about 46.1 µM), hits mostly cytotoxic | hit rate 1.6% among 360,000 | HT-1080-NT fibrosarcoma viability, CellTiter-Glo ATP luminescence, 48 h;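 further: NT is the 2HG producing partner of a matched IDH1 knockdown line; nearly all actives have a fitted effect of over 55% in size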
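HT-1080-NT; 750 cells/well; 5% FBS RPMI; 48 h compound, 37 degrees C; CellTiter-Glo luminescence; curve fitting and curve-class assignment.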
TDP1 cell noCPT: qHTS for Inhibitors of human tyrosyl-DNA phosphodiesterase 1 (TDP1): qHTS in cells in absence of CPT; DT40 Tdp1-/- hTDP1 cells, no CPT, ATP luminescence, 48 h; Potency, µM (titrated, usually from 46.2 µM), usual class: inhibitors; hit rate 15% among 420,000; further: nearly all actives have a fitted effect of over 55% in size
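Readout: luminescence from CellTiter-Glo after 30 min in the dark at RT. Cells: DT40 Tdp1-/- with stable hTDP1, 400/well. Exposure: compounds alone, ≥48 hr, 37 °C.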
ELG1 DNA repair: blocks ELG1-dependent DNA repair in HEK293T cells. HEK293T ELG1-luciferase reporter, luminescence, 16 h; DNA damage induced by 5-fluorouridine. hit rate 2.3% among 330,000. Potency, µM (titrated, usually from 46.1 µM), usual class: inhibitors. AID 504467; further: nearly all actives have a fitted effect of over 55% in size
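Luminescence from the luciferase reporter, measured 30 min after ONE-Glo reagent at room temperature, was the read-out. Beforehand, 2,000 cells per well were exposed for 16 hr at 37 °C to 5-fluorouridine together with compound or vehicle.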
A number is an active result. The list is not random: actives were taken first. Their share in the collection is about 19%. Unless noted, the call rests on the fitted dose curve; in most records, active means well fitted curve in the direction sought with a large enough effect; inconclusive means small, poorly fitted or top-dose-only effect, or another doubt; inactive means no such curve, though single readings can be large; an effect the other way counts as inactive or inconclusive.

For O=C(CN1CCC(C(O)(c2ccccc2)c2ccccc2)CC1)Nc1cc(Cl)ccc1Cl the results were HT1080 IDH1KD tx inactive, TDP1 cell CPT inconclusive, IL-1B inflam inh -67, HT1080-NT tox inactive, TDP1 cell noCPT 20µM and ELG1 DNA repair inactive.
`CCCCCCC(=O)N(O)C1CC(=O)N(c2ccc(Cl)cc2)C1=O` (stereo not drawn) gave HT1080 IDH1KD tx inactive, TDP1 cell CPT 2.3µM, IL-1B inflam inh -51, HT1080-NT tox inactive, TDP1 cell noCPT 2.9µM and ELG1 DNA repair inconclusive.
Cc1cc(Nc2ccccc2)n(-c2ccc(Br)cc2)n1 was read as HT1080 IDH1KD tx inconclusive, TDP1 cell CPT 18µM, IL-1B inflam inh inactive, HT1080-NT tox inconclusive, TDP1 cell noCPT inconclusive and ELG1 DNA repair inactive.
For Cc1ccc(-c2c(C(=O)NCCc3ccccc3)oc(=O)c3ccccc23)cc1 the results were TDP1 cell CPT 15µM and TDP1 cell noCPT inconclusive.
Screening COc1ccc(CNc2ncnc3onc(C)c23)cc1 returned TDP1 cell CPT 16µM and TDP1 cell noCPT 13µM.
Screening CCN(CC)C(=O)CSc1nc2sc3c(c2c(=O)n1CCCOC)CCC3 returned HT1080 IDH1KD tx inactive, TDP1 cell CPT inconclusive, IL-1B inflam inh -55, HT1080-NT tox inactive, TDP1 cell noCPT inconclusive and ELG1 DNA repair inactive.
`Cc1ccc(-c2nnc(Nc3cccc(Cl)c3)c3ccccc23)cc1S(=O)(=O)NCC1CCCO1` (stereo not drawn) gave TDP1 cell CPT 23.1µM and TDP1 cell noCPT 4.11µM.
`CCOc1ccc(C(=O)OCc2cc(=O)n3cc(C)sc3n2)cc1` gave TDP1 cell CPT inactive and TDP1 cell noCPT inactive.
Screening COc1ccc([C@@H]2CC=C(C(=O)O)[C@H](c3ccc(C)cc3)N2S(=O)(=O)c2ccc(C)cc2)cc1OC returned HT1080 IDH1KD tx inactive, TDP1 cell CPT inactive, IL-1B inflam inh inactive, HT1080-NT tox inactive, TDP1 cell noCPT inactive and ELG1 DNA repair inactive.
For CCCCC(=O)N(C)c1c(CC)nc2c(OCC(=O)N(C)C)cccn12 the results were HT1080 IDH1KD tx inactive, TDP1 cell CPT inactive, IL-1B inflam inh inactive, HT1080-NT tox inactive and TDP1 cell noCPT inactive.
`CCOc1ccc(CN(C)C(=O)CNC(=O)c2sc3ccccc3c2Cl)cc1` gave HT1080 IDH1KD tx inactive, TDP1 cell CPT inactive, IL-1B inflam inh inactive, HT1080-NT tox inactive, TDP1 cell noCPT inconclusive and ELG1 DNA repair inactive.
Screening CCOc1ccc(NC(=O)C2CC(=O)NC(=Nc3ccc(Cl)c(Cl)c3)S2)cc1 (stereo not drawn) returned TDP1 cell CPT inactive and TDP1 cell noCPT inactive.
`O=C(/C=C/c1ccc(Cl)cc1Cl)Nc1cccc(S(=O)(=O)NC2=NCCC2)c1` gave HT1080 IDH1KD tx inconclusive, TDP1 cell CPT 16µM, IL-1B inflam inh inconclusive, HT1080-NT tox inactive, TDP1 cell noCPT inconclusive and ELG1 DNA repair inconclusive.
For CCOc1ccc(NS(=O)(=O)c2ccc(NC(=O)N3CCCC3)cc2)cc1 the results were TDP1 cell CPT inactive and TDP1 cell noCPT inconclusive.
